Assay [1] can be described thus: Human pregnane X receptor (PXR) small molecule agonists, qHTS cell viability counter screen (AID 1346977). Further: nearly all actives have a fitted effect of over 50% in size. Further: potency means the concentration at half of the fitted maximal effect. The method, boiled down:
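After a 5hr pre-incubation, PXR-Luc HepG2 cells received compounds plus positive control in DMSO and were kept 24hr at 37C. Cell viability was quantified by fluorescence from CellTiter-Fluor added for the final hour.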
For orientation: qHTS replaces the single test concentration by a dilution series.

Assay [2] is described as follows: Caspase-3/7 induction in HepG2 cells by small molecules, qHTS assay (AID 1346978). Further: nearly all actives have a fitted effect of over 15% in size. The method, boiled down: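 Wild-type HepG2 cells, 2,000/well, settled 5 hr at 37 C and 5% CO2, then compound-treated for 17 hr; caspase-3/7 activity read by luminescent Caspase-Glo 3/7 after 30 min at room temperature.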
Assay [3] can be described thus: Caspase-3/7 induction in CHO-K1 cells by small molecules, qHTS cell viability counter screen (AID 1346979). Further: nearly all actives have a fitted effect of over 35% in size. Further: potency means the concentration at half of the fitted maximal effect. A digest of the protocol: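 Multiplexed with Caspase-Glo 3/7 in CHO-K1 cells, this counter screen added CellTiter-Fluor after 16hr of compound exposure and recorded fluorescence 1hr later.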
Assay [4] in a line: Caspase-3/7 induction in CHO-K1 cells by small molecules, qHTS assay (AID 1346980). Further: nearly all actives have a fitted effect of over 15% in size. A digest of the protocol: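 Wild-type CHO-K1 cells exposed to compounds for 17hr at 37 C, 5% CO2. Caspase-3/7 activity then measured by Caspase-Glo 3/7 luminescence after 30min at room temperature.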
The nature of assay [5]: Caspase-3/7 induction in HepG2 cells by small molecules, qHTS cell viability counter screen (AID 1346981). Further: series mostly up to about 92 µM; nearly all actives have a fitted effect of over 30% in size. A digest of the protocol:
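Cell viability is measured as a cytotoxicity counter screen alongside the Caspase-Glo 3/7 readout in identical wells. Wild-type HepG2 cells are treated with test compounds for 16 hr at 37 C before CellTiter-Fluor addition and a 1-hr incubation.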

The target of assay [6] is Nuclear receptor subfamily 1 group I member 2 (Homo sapiens) (UniProt O75469). The assay is described as follows: Human pregnane X receptor (PXR) small molecule agonists, qHTS assay (AID 1346982). Further: nearly all actives have a fitted effect of over 35% in size. Further: potency means the concentration at half of the fitted maximal effect. A digest of the protocol: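 Cells: HepG2 stably carrying PXR-Luc. Medium held 5% charcoal-stripped FBS. Compounds in DMSO added after 5 hr plating, incubated 24 hr, then luminescence quantified with ONE-Glo.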

For assay [7], the target named is Nuclear receptor subfamily 1 group I member 2 (Rattus norvegicus) (UniProt Q9R1A7). Description: Rat pregnane X receptor (rPXR) activation by small molecules, qHTS assay (AID 1346983). Further: nearly all actives have a fitted effect of over 20% in size. To be noted: rPXR luciferase reporter cells, One-Glo luminescence, 24 h; stronger effect = higher value. A digest of the protocol: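 Cell-based rPXR activation assay: rPXR cells, 2,000 per well, rested 5hr at 37 C, then exposed to compounds in DMSO for 24 hr at 37 C. Luciferase activity read by One-Glo luminescence after 30 min at room temperature.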

For assay [8], the target named is Nuclear receptor subfamily 1 group I member 2 (Homo sapiens) (UniProt O75469). The assay is described as follows: CYP3A4 induction through human pregnane X receptor (PXR) by small molecules, qHTS assay (AID 1346984). Further: nearly all actives have a fitted effect of over 40% in size. The method, boiled down: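 Quantitative HTS in DPX-2 cells, i.e. HepG2 transfected with PXR response element and CYP3A4-promoter luciferase. Compounds in DMSO incubated 24hr at 37C; then P450-Glo CYP3A4 substrate, 3uM final, 3hr; One-Glo luminescence.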

Assay [9] has the same target. The assay is described as follows: Human pregnane X receptor (PXR) activation by small molecules, qHTS assay (AID 1346985). Further: nearly all actives have a fitted effect of over 40% in size. The method, boiled down:
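DPX-2 cells (HepG2 co-transfected with a PXR response element and a CYP3A4-promoter luciferase construct) were seeded at 2,000 per well, rested 5 hr at 37C, then exposed to DMSO-dissolved compounds for 24 hr. Activation was read as luciferase luminescence.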

The target of assay [10] is Cytochrome P450 2D6 (Homo sapiens) (UniProt P10635). The assay is described as follows: Cytochrome P450 Family 2 Subfamily D Member 6 (CYP2D6) small molecule antagonists: luciferase reporter qHTS assay (AID 1671196). Further: nearly all actives have a fitted effect of over 50% in size. Further: potency means the concentration at half of the fitted maximal effect. On activity change, negative = inhibition: series mostly up to about 120 µM. A digest of the protocol:
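Enzyme and proluciferin substrate were first combined with test chemical for 10 min at room temperature. Adding NADPH regeneration solution started a 1 h reaction, stopped with luciferin detection reagent and read by luminescence 20 min later.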
Background: In a reporter assay the amount or activity of a reporter protein is the signal.

In assay [11] the target is Cytochrome P450 2C19 (Homo sapiens) (UniProt P33261). Description: Cytochrome P450 Family 2 Subfamily C Member 19 (CYP2C19) small molecule antagonists: luciferase reporter qHTS assay (AID 1671197). Further: nearly all actives have a fitted effect of over 65% in size. Further: potency means the concentration at half of the fitted maximal effect. On activity change, negative = inhibition: series mostly up to about 120 µM. A digest of the protocol:
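Light output is proportional to CYP2C19 activity: proluciferin substrate is converted to luciferin, then detected by a luciferin detection reagent that also stops the 1 h, 37C NADPH-driven reaction. Ketoconazole serves as positive control.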

The target in assay [12] is Cytochrome P450 2C9 (Homo sapiens) (UniProt P11712). The assay is described as follows: Cytochrome P450 Family 2 Subfamily C Member 9 (CYP2C9) small molecule antagonists: luciferase reporter qHTS assay (AID 1671198). Further: nearly all actives have a fitted effect of over 50% in size. Further: potency means the concentration at half of the fitted maximal effect. On activity change, negative = inhibition: series mostly up to about 120 µM. The method, boiled down: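 P450-Glo proluciferin substrate with CYP2C9 enzyme; 10 min RT preincubation, then NADPH regeneration 1 h at 37C; luciferin detection reagent 20 min RT, luminescence in relative luminescence units.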

Assay [13] deals with Cytochrome P450 1A2 (Homo sapiens) (UniProt P05177). Description: Cytochrome P450 Family 1 Subfamily A Member 2 (CYP1A2) small molecule antagonists: luciferase reporter qHTS assay (AID 1671199). Further: nearly all actives have a fitted effect of over 50% in size. Further: potency means the concentration at half of the fitted maximal effect. On activity change, negative = inhibition: series mostly up to about 120 µM. A digest of the protocol: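 Compounds were incubated with CYP1A2 and a luminogenic proluciferin substrate for 10 min at room temperature before the reaction was started with NADPH regeneration solution. After 1 h, detection reagent was added and light output, proportional to CYP activity, was recorded.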

In assay [14] the target is Voltage-gated inwardly rectifying potassium channel KCNH2 (Homo sapiens) (UniProt Q12809). The assay is described as follows: Human Ether-a-go-go-Related Gene (hERG) channel small molecule antagonists: fluorescence cell-based qHTS assay (AID 1671200). Further: nearly all actives have a fitted effect of over 50% in size. Further: potency means the concentration at half of the fitted maximal effect.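 On activity change, negative = inhibition: hERG-expressing U2OS cells given a thallium stimulus after FluxOR II dye loading; series mostly up to about 77 µM.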 A digest of the protocol:
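Cell line hERG-U2OS; dye FluxOR II, 1 h RT dark; Tl+ stimulus; ex 480/em 540 nm, read each second for 2 min.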

For assay [15], the target named is Cytochrome P450 3A4 (Homo sapiens) (UniProt P08684). The assay is described as follows: Cytochrome P450 Family 3 Subfamily A Member 4 (CYP3A4) small molecule antagonists: luciferase reporter qHTS assay (AID 1671201). The method, boiled down: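 Room-temperature assay throughout: 10 min compound–enzyme/substrate preincubation, 1 h reaction after NADPH regeneration solution, 20 min detection. Luciferin formed from proluciferin substrate is quantified by luminescence.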

Several values for one entry are separate records, joined by “and”; a condition that tells them apart may be missing. Identical values can stand only once. Inconclusive results are not listed. Some compounds were tested as several samples or in several runs, with calls that do not always agree. Activity calls are given as the source filed them. The call rests on the fitted dose curve; in most records, active means well fitted curve in the direction sought with a large enough effect in the repeat runs; inconclusive means weak or mixed curves; inactive means no such curve, though single readings can be large; an effect the other way counts as inactive or inconclusive.
On the % scale 0 is the no-effect control and ±100 the full control effect.

Sequence of Voltage-gated inwardly rectifying potassium channel KCNH2 (Homo sapiens) (Q12809 whole entry, looked up): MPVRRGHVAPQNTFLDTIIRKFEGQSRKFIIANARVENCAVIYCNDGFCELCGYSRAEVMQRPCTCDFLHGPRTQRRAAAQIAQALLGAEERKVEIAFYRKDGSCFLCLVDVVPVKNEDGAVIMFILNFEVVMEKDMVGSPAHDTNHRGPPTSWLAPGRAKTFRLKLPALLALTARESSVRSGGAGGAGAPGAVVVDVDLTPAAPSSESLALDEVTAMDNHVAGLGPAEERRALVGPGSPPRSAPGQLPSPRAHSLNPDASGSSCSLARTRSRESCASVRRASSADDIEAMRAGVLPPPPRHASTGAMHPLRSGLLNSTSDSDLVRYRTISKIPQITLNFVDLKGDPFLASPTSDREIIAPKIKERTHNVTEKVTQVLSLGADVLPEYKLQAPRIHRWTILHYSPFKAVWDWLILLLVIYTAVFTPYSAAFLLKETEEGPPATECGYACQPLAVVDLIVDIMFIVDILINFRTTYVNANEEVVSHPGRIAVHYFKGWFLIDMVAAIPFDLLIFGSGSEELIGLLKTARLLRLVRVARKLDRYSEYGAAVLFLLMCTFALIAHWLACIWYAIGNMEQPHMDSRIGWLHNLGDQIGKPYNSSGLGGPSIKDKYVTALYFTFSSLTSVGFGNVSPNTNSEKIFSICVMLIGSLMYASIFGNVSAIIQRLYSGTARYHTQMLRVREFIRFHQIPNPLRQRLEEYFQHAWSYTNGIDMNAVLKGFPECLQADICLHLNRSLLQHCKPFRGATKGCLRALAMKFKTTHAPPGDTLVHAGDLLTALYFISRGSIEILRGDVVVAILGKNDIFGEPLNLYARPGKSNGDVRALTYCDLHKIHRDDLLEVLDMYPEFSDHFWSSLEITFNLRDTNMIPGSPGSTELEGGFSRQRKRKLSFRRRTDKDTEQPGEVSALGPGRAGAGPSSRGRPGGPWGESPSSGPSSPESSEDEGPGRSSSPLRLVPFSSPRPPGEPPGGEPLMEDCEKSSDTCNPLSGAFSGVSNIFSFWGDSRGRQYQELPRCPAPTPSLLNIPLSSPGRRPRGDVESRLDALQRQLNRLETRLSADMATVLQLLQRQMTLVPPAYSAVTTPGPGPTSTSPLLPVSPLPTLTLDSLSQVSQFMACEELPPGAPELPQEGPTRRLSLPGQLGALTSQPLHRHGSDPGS
Sequence of Nuclear receptor subfamily 1 group I member 2 (Homo sapiens) (O75469 whole entry, looked up): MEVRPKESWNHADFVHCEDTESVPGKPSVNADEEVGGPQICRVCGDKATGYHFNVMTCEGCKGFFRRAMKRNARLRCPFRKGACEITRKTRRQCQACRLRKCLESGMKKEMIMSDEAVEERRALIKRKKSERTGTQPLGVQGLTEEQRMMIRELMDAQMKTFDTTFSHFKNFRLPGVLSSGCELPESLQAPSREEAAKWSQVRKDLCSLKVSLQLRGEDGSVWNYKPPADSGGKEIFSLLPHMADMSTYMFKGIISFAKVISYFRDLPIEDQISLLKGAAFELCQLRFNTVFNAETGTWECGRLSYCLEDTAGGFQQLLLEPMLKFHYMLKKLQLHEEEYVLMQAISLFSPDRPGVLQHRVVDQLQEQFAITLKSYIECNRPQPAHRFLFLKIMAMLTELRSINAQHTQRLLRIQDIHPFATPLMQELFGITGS
Sequence of Cytochrome P450 3A4 (Homo sapiens) (P08684 whole entry, looked up): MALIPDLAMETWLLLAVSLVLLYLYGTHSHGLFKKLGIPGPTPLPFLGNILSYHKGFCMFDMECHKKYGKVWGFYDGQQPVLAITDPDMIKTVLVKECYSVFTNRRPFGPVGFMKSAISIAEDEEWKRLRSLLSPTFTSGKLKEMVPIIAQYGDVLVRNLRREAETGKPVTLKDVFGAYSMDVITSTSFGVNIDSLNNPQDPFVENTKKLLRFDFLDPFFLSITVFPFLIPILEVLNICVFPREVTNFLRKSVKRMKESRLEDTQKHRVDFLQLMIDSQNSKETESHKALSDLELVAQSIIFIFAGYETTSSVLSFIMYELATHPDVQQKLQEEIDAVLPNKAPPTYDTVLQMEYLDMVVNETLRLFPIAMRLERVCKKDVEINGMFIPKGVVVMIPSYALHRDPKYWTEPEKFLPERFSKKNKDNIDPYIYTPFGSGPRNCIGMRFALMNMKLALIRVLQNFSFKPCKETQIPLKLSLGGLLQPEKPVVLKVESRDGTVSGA
Sequence of Cytochrome P450 2C9 (Homo sapiens) (P11712 whole entry, looked up): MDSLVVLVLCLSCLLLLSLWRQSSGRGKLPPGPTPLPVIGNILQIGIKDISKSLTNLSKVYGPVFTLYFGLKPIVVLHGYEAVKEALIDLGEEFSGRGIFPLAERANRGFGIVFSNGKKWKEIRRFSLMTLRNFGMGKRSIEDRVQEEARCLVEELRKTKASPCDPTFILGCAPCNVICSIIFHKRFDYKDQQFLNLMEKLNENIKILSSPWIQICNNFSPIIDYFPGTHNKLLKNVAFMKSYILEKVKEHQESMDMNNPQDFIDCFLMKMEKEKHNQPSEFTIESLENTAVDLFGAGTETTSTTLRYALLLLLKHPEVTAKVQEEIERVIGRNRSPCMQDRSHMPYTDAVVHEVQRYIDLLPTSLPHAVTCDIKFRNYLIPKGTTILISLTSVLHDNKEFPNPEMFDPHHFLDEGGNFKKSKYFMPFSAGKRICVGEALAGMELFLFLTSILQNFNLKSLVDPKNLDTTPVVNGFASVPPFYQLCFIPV
Sequence of Cytochrome P450 2D6 (Homo sapiens) (P10635 whole entry, looked up): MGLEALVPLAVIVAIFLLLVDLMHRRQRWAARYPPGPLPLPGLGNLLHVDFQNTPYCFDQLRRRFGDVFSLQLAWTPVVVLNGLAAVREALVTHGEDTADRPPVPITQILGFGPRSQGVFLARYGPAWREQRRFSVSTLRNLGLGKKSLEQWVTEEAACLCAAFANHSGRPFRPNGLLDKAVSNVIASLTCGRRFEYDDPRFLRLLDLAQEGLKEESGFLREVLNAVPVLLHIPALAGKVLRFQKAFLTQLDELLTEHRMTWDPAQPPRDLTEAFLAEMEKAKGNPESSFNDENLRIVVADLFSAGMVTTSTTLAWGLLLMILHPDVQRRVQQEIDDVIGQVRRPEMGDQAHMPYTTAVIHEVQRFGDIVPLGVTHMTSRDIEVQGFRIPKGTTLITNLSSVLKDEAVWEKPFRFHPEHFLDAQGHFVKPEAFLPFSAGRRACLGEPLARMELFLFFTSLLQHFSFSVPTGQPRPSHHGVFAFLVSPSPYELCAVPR
Sequence of Cytochrome P450 1A2 (Homo sapiens) (P05177 whole entry, looked up): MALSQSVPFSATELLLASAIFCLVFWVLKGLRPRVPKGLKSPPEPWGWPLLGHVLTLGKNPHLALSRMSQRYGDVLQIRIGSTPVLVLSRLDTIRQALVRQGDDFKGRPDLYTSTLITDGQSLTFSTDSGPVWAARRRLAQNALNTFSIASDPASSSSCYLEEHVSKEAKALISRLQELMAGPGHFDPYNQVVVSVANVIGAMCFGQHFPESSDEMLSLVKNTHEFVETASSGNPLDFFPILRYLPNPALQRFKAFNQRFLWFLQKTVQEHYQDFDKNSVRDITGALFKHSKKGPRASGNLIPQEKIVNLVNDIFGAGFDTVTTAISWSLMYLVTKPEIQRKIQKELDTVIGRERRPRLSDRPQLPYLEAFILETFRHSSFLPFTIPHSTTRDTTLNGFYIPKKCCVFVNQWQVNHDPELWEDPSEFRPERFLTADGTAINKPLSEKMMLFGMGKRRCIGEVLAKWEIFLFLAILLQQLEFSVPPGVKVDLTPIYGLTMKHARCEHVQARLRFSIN
Sequence of Cytochrome P450 2C19 (Homo sapiens) (P33261 whole entry, looked up): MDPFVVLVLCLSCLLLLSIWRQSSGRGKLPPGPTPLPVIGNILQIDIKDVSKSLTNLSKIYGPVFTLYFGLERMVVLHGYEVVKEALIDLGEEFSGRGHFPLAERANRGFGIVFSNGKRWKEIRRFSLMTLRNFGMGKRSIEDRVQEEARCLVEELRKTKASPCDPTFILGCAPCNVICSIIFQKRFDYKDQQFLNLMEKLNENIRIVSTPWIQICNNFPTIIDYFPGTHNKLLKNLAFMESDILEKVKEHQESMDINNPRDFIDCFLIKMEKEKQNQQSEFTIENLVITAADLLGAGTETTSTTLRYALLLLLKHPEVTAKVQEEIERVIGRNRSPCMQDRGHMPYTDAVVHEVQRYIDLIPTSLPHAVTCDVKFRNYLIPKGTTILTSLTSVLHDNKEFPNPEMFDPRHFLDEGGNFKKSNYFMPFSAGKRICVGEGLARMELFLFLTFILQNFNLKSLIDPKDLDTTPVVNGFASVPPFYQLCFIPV
Sequence of Nuclear receptor subfamily 1 group I member 2 (Rattus norvegicus) (Q9R1A7 whole entry, looked up): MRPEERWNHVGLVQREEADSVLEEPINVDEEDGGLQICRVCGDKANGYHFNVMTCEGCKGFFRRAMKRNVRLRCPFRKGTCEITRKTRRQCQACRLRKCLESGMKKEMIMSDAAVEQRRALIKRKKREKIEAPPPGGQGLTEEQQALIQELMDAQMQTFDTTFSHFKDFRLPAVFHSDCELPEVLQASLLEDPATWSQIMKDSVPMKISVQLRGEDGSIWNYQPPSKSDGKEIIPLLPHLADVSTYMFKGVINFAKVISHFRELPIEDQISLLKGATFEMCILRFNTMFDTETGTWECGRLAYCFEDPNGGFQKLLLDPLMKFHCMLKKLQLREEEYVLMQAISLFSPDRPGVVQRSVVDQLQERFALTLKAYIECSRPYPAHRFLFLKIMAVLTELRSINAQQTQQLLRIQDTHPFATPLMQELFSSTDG

With `OCc1ccc(Cl)cc1Cl`, the Potency result in assay [1], in assay [2], in assay [3], in assay [4], in assay [5] and in [6] was “inactive” each time. Also, the Potency entry in assay [8], in assay [10], in assay [11], in assay [12], in assay [14] and in assay [15] was “inactive” in each case. Moreover, the max activation in [7] was -2.12% (inactive). Moreover, the call in [9] was inactive. For the same compound, in [13], the Potency was 39.9 µM (active).

As for `CCc1cccc(CC)c1N`, the Potency entry in assay [1], in [2], in assay [3], in assay [4], in assay [5] and in assay [6] was “inactive” throughout. Also, the Potency entry in [10], in assay [14] and in assay [15] was “inactive” each time. The Potency entry in [11] was “inactive and 79.6 µM (active)”; in assay [12], 71 µM (active); in assay [13], 22.6 µM (active) and 5.64 µM (active).

Regarding `CC(C)c1ccc(C(C)C)cc1`, the Potency result in assay [1], in assay [2], in assay [3], in assay [4], in assay [5] and in [6] was “inactive” throughout. In addition, the Potency entry in assay [10], in assay [11], in [12], in [14] and in assay [15] was “inactive” in each case.

Consider `CCCCCCCCO`, for which the Potency entry in assay [1], in assay [2], in [3], in assay [4], in [5] and in assay [6] was “inactive” in each case. Further, the Potency entry in assay [10], in assay [11], in [12], in [14] and in assay [15] was “inactive” each time. Also, in assay [13], the Potency is 37.1 µM (active).

With `CCCCCCCCCCCC(=O)N(C)CC(=O)O`, the Potency entry in assay [1], in assay [2], in [3], in assay [5], in [13] and in [14] was “inactive” each time. The Potency result in [15] is “inactive”. Also, the Potency was 59.2 µM (active) in assay [6] and 38.7 µM (active) in [12]. Moreover, the activation in assay [6] is -3.89% [at 8.39 µM] (inactive). Besides, the activity change, negative = inhibition in [10] was -25.2% [at 10.5 µM] (inactive); in assay [11] it was 17.6% [at 10.5 µM] (inactive); in assay [12], -4.94% [at 10.5 µM] (inactive).

For `CCCCCCCCC(=O)O`, the Potency result in [1], in assay [2], in assay [5], in assay [6], in [14] and in assay [15] was “inactive” throughout. Further, the Potency is 34.4 µM (active) and inactive in [10]; 30.7 µM (active) in [11]; 61.3 µM (active) and 79.6 µM (active) in [12]; 38.6 µM (active) in assay [13].

In the case of `CC(C)(C)NC[C@H](O)COc1nsnc1N1CCOCC1`, the Potency result in assay [1], in assay [2], in assay [3], in assay [4], in assay [5] and in [11] was “inactive” each time. In addition, the Potency entry in [12] and in [14] was “inactive” each time.

For `CC(CN1c2ccccc2Sc2ccccc21)N(C)C` (stereo not given), the Potency is 44.7 µM (active) and 48.6 µM (active) in assay [1]; 61.1 µM (active) in [3]; 19.3 µM (active) and inactive in assay [6]; 8.05 µM (active) and 10 µM (active) and 7.76 µM (active) in [11]; 22.1 µM (active) and 21.9 µM (active) and 21.3 µM (active) in [14]. Besides, the Potency entry in [2], in assay [4] and in assay [15] was “inactive” in each case.

Turning to `CC(=O)CC(=O)N(C)C`, the Potency entry in [1], in assay [2], in assay [3], in assay [5], in assay [6] and in [10] was “inactive” in each case. The Potency entry in [11], in assay [12], in [13], in [14] and in assay [15] was “inactive” in each case.

(Values after PubChem BioAssay (Tox21).)
